Article PMC4552634, “A New Set of Chemical Starting Points with Plasmodium falciparum Transmission-Blocking Potential for Antimalarial Drug Discovery” (PLoS ONE, 2015)
The campaign covered roughly 13,000 compounds. About 3,200 (25%) showed an effect of 50% or more. Some of the results follow.

system: P. falciparum stage V gametocytes; design: BacTiter-Glo ATP luminescence viability of purified stage V gametocytes in 384-well plates, per cent inhibition versus DMSO; conditions: 48 h, 5 µM; inhibitor

SMILES	% Inhibition [%]
Cc1cccc2[nH]c(-c3ccc(-c4ccc(CNCc5ccc(CN)cc5)cc4)cc3)nc12 [TCMDC-132813]	65.29
O=[N+]([O-])c1cccc(-c2ccc(C=NNc3cc(N4CCCC4)nc(N4CCCC4)n3)o2)c1 [TCMDC-124053]	34.95
CC(=O)N1N=C(c2ccc(F)cc2)Sc2c1nc(C1CCCCC1)n2C(C)=O [TCMDC-125190]	77.23
CCN(CCNC(=O)Nc1cc(C(F)(F)F)cc(C(F)(F)F)c1)c1cccc(C)c1 [TCMDC-140386]	-30.95
O=C(Cc1ccc(NC(=O)c2ccc(O)c(-c3ccc(Cl)c(Cl)c3)c2)cc1)NCc1cccc(C(F)(F)F)c1 [TCMDC-140835]	-7.918
N#Cc1cccc(-c2cccc(C(=O)NC3CCC(CCN4CCc5ccc(C#N)cc5CC4)CC3)c2)c1 (stereo not shown) [TCMDC-139681]	-20.07
O=C(NCCCN1CCCCC1)c1ccc(Nc2nccc(Nc3ccc(Oc4ccccc4)cc3)n2)cc1 [TCMDC-138609]	-10.89
CCNC(=O)Nc1ccc(N(C)c2ccnc(Nc3ccc(CS(C)(=O)=O)cc3)n2)cc1 [TCMDC-138759]	-39.6
Cn1cnc2c(Nc3ccncc3)nc(-c3ccc4ccccc4c3)nc21 [TCMDC-141131]	-3.392
CCCCCCNC(=O)C1Cc2c([nH]c3cc(Cl)ccc23)C2(CCN(CCC)CC2)N1 (stereo not shown) [TCMDC-141297]	-77.49
CSc1ccc2ccccc2c1CNCCCCCCNCc1c(SC)ccc2ccccc12 [TCMDC-137758]	72.82
O=c1[nH]nc(-c2ccc(N3CCCC3)c([N+](=O)[O-])c2)c2ccccc12 [TCMDC-123666]	91.56
COc1ccc2nccc([C@@H](O)CN3CCC(NCCOc4cccc(C(F)(F)F)c4Cl)CC3)c2c1 [TCMDC-140661]	20.87
CC(C)N(CCOc1ccc2c(c1)N(C(=O)Nc1ccc(Cl)c(Cl)c1)CC2)C(C)C [TCMDC-140254]	8.096
CS(=O)(=O)CCOCc1ccc(-c2ccc3ncnc(Nc4ccc(OCc5cccc(F)c5)c(Cl)c4)c3c2)o1 [TCMDC-138529]	-28.77
O=C(c1cc(C(F)(F)F)cc(C(F)(F)F)c1)N1CCC(CCN2CCC3(CC2)C(=O)NCN3c2ccccc2)CC1Cc1ccc(Cl)c(Cl)c1 (stereo not shown) [TCMDC-141945]	-34.22
Cc1ccc(NC(=O)C(C)Sc2n[nH]c(-c3ccccc3Br)n2)cc1 (stereo not shown) [TCMDC-125166]	75.62
NC(N)=NC(=O)Nc1ccc(Cl)c([N+](=O)[O-])c1 [TCMDC-137567]	-21.87
CCCCCCCCCc1c(C)[nH]c2ccccc2c1=O [TCMDC-137268]	51.45
Cn1nccc1C(=O)NCCNCc1ccc(-c2ccc(-c3nc4cc(C(F)(F)F)ccc4[nH]3)cc2)cc1.O=C(O)C(F)(F)F [TCMDC-133013]	-32.96
COc1ccc2nccc([C@@H](O)CN3CCC(NC(=O)c4ccc5nc(-n6cccc6)sc5c4)CC3)c2c1 [TCMDC-141027]	-24.62

SMILES	% Inhibition [%]
CCCc1cc(OC)c(CC2c3cc(O)c(Cl)cc3CCN2C)cc1OC (stereo not shown) [TCMDC-137166]	27.65
Cc1ccc(-c2cncc(-c3cc(NC4CCN(Cc5ccccc5)CC4)nc(-c4ccccc4)n3)c2)cc1 [TCMDC-125588]	17.17
COc1ccc2cc(CNCCCCCCNCc3ccc4cc(OC)ccc4c3)ccc2c1 [TCMDC-137797]	110.4
CCN(CCN(C)C)Cc1ccc(-c2ccc(NS(=O)(=O)c3cccc4cccnc34)cc2)cc1 [TCMDC-136600]	46.29
CC(=O)Oc1c(C2CCN(CCCCNC(=O)c3ccc(NC(=O)c4ccc(Cl)cc4)cc3)CC2)ccc2c1CCCC2 [TCMDC-138649]	92.78
O=[N+]([O-])c1ccc(Nc2nc(N/N=C/c3cc(Cl)cc(Cl)c3O)nc(Nc3ccccc3)n2)cc1 [TCMDC-123854]	16.66
CC(=O)Nc1ccc(NC(=O)c2cc(-c3ccc(C)cc3O)n[nH]2)cc1 [TCMDC-125182]	0.9116
Cc1cnc(NCCc2ccc(F)cc2)nc1NCCC(=O)Nc1ccccc1 [TCMDC-134850]	59.7
COc1ccc(Cc2cccc(C(C(=O)NCc3cc(Cl)cc(Cl)c3)N3CCN(C)CC3)c2)cc1 (stereo not shown) [TCMDC-135619]	76.97
O=c1cc(NCCCNCc2cccc(C(F)(F)F)c2Cl)[nH]c2ccccc12 [TCMDC-139421]	-19.98
CC1CCC(C(C)C)C(OC(=O)CSc2nnc3c(n2)[nH]c2ccccc23)C1 (stereo not drawn) [TCMDC-124002]	54.66
COc1cccc(OC)c1C(=O)N1CCC2(CC1)C(=O)N(CC(=O)NC1CCCCC1)CN2c1ccccc1 [TCMDC-125168]	-28.41
O=C(NCCCCN1CCCC2c3cccc(O)c3CCC21)c1ccc(-c2ccccc2)cc1 (stereo not shown) [TCMDC-139080]	37.51
CN(C)c1cccc2c1nc(-c1ccco1)n2CC1CCCN1 (stereo not shown) [TCMDC-133408]	-1.299
Cc1[nH]c2ccc(-c3ccccc3)cc2c(=O)c1Br [TCMDC-135426]	61.46
Fc1ccccc1COc1ccc(Nc2ncnc3ccc(-c4nnc(C(F)(F)F)o4)cc23)cc1Cl [TCMDC-138161]	24.13
COc1ccc(/N=[N+](\[O-])c2ccccc2/[N+]([O-])=N/c2ccc(OC)cc2)cc1 [TCMDC-131243]	-4.101
Cc1ccc(C(=O)Nc2cccc([N+](=O)[O-])c2)cc1S(=O)(=O)N1CC(C)CC(C)C1 (stereo not shown) [TCMDC-123731]	8.733
O=C(NCCCN1CCC(Cc2ccccc2)CC1)c1cc2c(Cl)nc3ccccc3c2s1 [TCMDC-125440]	-22.49
Clc1ccc2c(NCCNc3ccnc4cc(Cl)ccc34)ccnc2c1 [TCMDC-137882]	57.8
COc1ccc(OCc2ccccn2)c(C2CCN(CCCCNC(=O)c3ccc(NC(=O)c4ccc(Cl)cc4)cc3)CC2)c1 [TCMDC-138311]	-15.54

SMILES	% Inhibition [%]
O=C(Cn1cnc2c(nnn2Cc2ccccc2F)c1=O)Nc1ccc2c(c1)OCCO2 [TCMDC-124462]	-30.94
Nc1n[nH]c(-c2ccccc2Nc2ccnc3cc(-c4nccs4)ccc23)n1 [TCMDC-138301]	14.85
O=C(Nc1ccc(-n2ccc(C(F)(F)F)n2)cc1)c1cccs1 [TCMDC-125785]	28.31
CCCCCCCN(CCCCCCC)CCCC(=O)Nc1ccnc2ccc(OC)cc12.O=C(O)C(=O)O [TCMDC-139843]	-16.87
COc1c(C2CCN(CCCCNC(=O)c3ccc(-c4ccc(C#N)cc4)nc3)CC2)ccc2c1CCCC2 [TCMDC-134688]	-0.6168
Cc1ccc(CN2CCCN(Cc3cccc(NC(=O)c4ccc(-c5ccccc5)cc4)c3)CC2)cc1C [TCMDC-141851]	-43.17
O=[N+]([O-])c1cccc(CNCC2CCN(Cc3ccc(Cl)c(Cl)c3)CC2)c1 [TCMDC-141206]	3.652
CN1CCN(CCCN(Cc2ccc(-c3ccc(CNCc4ccc5c(c4)OCO5)cc3)cc2)C(=O)Nc2ccccc2)CC1 [TCMDC-140607]	58.83
CN1CCN(c2cc(NC(=O)c3ccc(-c4ccc(Cl)cc4)cc3)ccc2Cl)CC1 [TCMDC-138671]	-15.54
O=C(/C=C/c1ccc(Cl)c(Cl)c1)NCCCCCN1CCC(NC(=O)Nc2cccc(Cl)c2Cl)CC1 [TCMDC-135725]	-48.39
CC(O)C(=O)O.CCOc1ccc2nc3cc(N)ccc3c(N)c2c1 [TCMDC-123983]	24.81
Cc1[nH]c(-c2ccc(F)cc2)cc1C(=O)NC1CCN(Cc2ccccc2)CC1 [TCMDC-124396]	76.63
Nc1nccc2ccc(-c3ccnc(NCc4cccnc4)n3)cc12 [TCMDC-136735]	-3.627
O=C(NCCCN1CCN(c2cccc(Cl)c2)CC1)c1ccc(-c2nc3cc(Cl)c(Cl)cc3[nH]2)c(F)c1 [TCMDC-140084]	-21.33
Cc1ccc(CNC(=O)c2cnc(N3CCN(c4ccncc4)CC3)c(Cl)c2)cc1 [TCMDC-134626]	3.173
O=C(NCCC1CCN(CCc2c[nH]c3ccccc23)CC1)Nc1ccc(Cl)c(Cl)c1 [TCMDC-139151]	31.54
C#CC(C)(CO)N1CCCC1 (stereo not drawn) [TCMDC-131372]	-4.555
CN1CCC(c2c[nH]c3ccc(NC(=O)Nc4ccc(-c5ccncc5)c(Cl)c4Cl)cc23)CC1 [TCMDC-139179]	-11.47
COc1ccc(C(C(=O)NC2CCN(C[C@H](O)c3ccnc4ccc(OC)cc34)CC2)N2CCN(Cc3ccccc3)CC2)cc1 (stereo partly shown) [TCMDC-140987]	-16.46
